From PubChem BioAssay AID504905 (The Scripps Research Institute Molecular Screening Center, 2011) come the findings set out here.

This is one part of the list. Values without a mark were called inactive. Cut-off read from the data, not from the text of the source: active = activation above about 17%; inactive = the rest.

In the experiment the target is 5-hydroxytryptamine receptor 5A (Homo sapiens) (UniProt P47898). Kind of experiment: activation of human 5-HT5A receptor – cell-based, luminescence, counter-screen for OPRM1-OPRD1 heterodimer agonist project (AID 504905).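 Note: 0% = vehicle-treated cells and 100% = reference agonist response.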 Conditions: HTR5A agonist counterscreen, at 9.3 µM, hits give high values. For orientation: Counterscreens check selectivity or assay interference.
Chain of 5-hydroxytryptamine receptor 5A (Homo sapiens) (P47898 whole entry, looked up): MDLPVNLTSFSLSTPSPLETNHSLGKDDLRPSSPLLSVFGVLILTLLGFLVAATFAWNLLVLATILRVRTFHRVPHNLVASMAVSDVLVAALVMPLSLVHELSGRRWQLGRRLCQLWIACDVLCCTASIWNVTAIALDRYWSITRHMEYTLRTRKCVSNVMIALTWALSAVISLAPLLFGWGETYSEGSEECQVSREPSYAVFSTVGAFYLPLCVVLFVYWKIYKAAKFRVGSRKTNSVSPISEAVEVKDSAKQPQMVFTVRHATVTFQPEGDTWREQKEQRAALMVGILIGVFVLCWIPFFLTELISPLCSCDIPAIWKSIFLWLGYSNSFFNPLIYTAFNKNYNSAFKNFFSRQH
With `CCOC(=O)C1(CCc2ccccc2)CCN(Cc2ccco2)CC1`, the activation is 3.8%. Under `C[C@]12CC[C@H](O)C[C@H]1CC[C@@H]1C2CC[C@]2(C)[C@@H](C3=CC(=O)OC3)[C@@H](O)C[C@]12O` (some centres undefined) stands -0.48%; under `COC1C(O)C(C)OC(OC2CCC3(C=O)C(CCC4C3CCC3(C)C(C5=CC(=O)OC5)CCC43O)C2)C1O` (centres undefined), 13.7%. In the case of `CCC1(C)CC(CCNCc2ccc(N(C)C)cc2)(c2ccc(F)cc2)CCO1` (centres undefined), the activation was 0.44%.
